In PubChem BioAssay AID1347430 (National Center for Advancing Translational Sciences (NCATS), 2020):
Where “and” joins values, the source holds several entries; their conditions need not be identical. Equal values may be shown once. Out of some 91,000 compounds screened, about 130 (0.14%) were called active. Roughly 3% stayed inconclusive and do not appear here. Calls follow the shape of the dose curve; as a rule, active = well fitted inhibition curve with a large enough effect; inconclusive = small, poorly fitted or top-dose-only effect; inactive = flat fitted curve, though single readings scatter. The list comes from a sample in which actives are over-represented; it also holds similar structures and randomly drawn compounds. A call without a number means that no potency is given here. A structure can be active in one record and inactive in another.

test system: Uracil-DNA glycosylase; assay: Primary qHTS assay for inhibitors of Activation Induced Cytidine Deaminase (AID): UDG Counterscreen signal; settings: FRET deamination/UDG coupled assay, UDG read, 4 h; series mostly up to 115 µM; also: nearly all actives have a fitted effect of over 65% in size
Text: Assay Provider (PI) Patricia Gearhart Ph.D.
National Institute on Aging
National Institute of Health (NIH), Bethesda, MD
Assay Provider (PI) Rahul Kohli Ph.D.
Perelman School of Medicine
University of Pennsylvania, Philadelphia, PA
Activation-Induced Deaminase (AID) is a cytosine deaminase which converts cytosine into uracil within stretches of ssDNA. The presence of uracil in DNA initiates a cascade of mutagenic DNA repair to introduce point mutations and DNA double strand breaks. Specific targeting of AID to the immunoglobulin heavy chain loci (Igh) promotes mutagenesis in the antibody variable region for somatic hypermutation (SHM) or switch regions leading to class switch recombination (CSR). However, AID also plays a role in accumulating unnecessary mutations across the genome. Mis-targeting of AID results in the initiation of tumor development and leads to greater drug resistance among cancer cells when continually expressed. To identify an AID inhibitor, a small molecule library will be screened in collaboration with NCATS core facility at NIH. To confirm biological function, inhibitors will be examined in an in vitro murine B-cell activation assay and subsequent secondary validation screens. Top molecules will be further screened to identify inhibitory efficacy against a wild type primary splenocytes assay. Using these approaches, we hope to identify a small molecule with great efficacy and low toxicity for use as a molecular probe to further characterize AID's intricacies, or even as a therapeutic.
A FRET based analysis of cytosine deamination, was developed to identify potential inhibitors of AID catalytic activity. This screen has two signal output, Read 1 evaluates the AID inhibition response. The second readout (Read 2) evaluates UDG response and is uses as a counterscreen to exclude false positive inhibitors. Inhibition in AID and inactivity in the UDG signal is the desired outcome for this assay.
SEQUENCE No. (e.g., 1, 2, 3, etc.); […] (e.g., Cells, Incubation, Reagent, etc.); VALUE; DESCRIPTION
1a; Reagent; 3 uL; [4/3x] 1 uM AID/2.67 U/mL UDG
1b; Reagent; 3 uL; 2 U/mL UDG
1c; Reagent; 3 uL; 1 uM AID
2a; Compound; 46 nL; Follow-up plates (0.64 uM - 10 mM)
2b; Control; 46 nL; ATA ([…] - 10 mM)
3; Time; 10 min; incubation at room temperature
5; Time; 4 hr; incubation at room temperature
6; Reagent; 4 uL; [2x] 250 mM NaOH
7; Time; 15 sec; centrifuge at 1000 rpm
8; Time; 30 min; incubation at room temperature
9a; Detection; fluorescence (Read 1: AID); EnVision (PerkinElmer) plate reader, 540 excitation and 590 emission filters
9b; Detection; fluorescence (Read 2: UDG); EnVision (PerkinElmer) plate reader, 560 excitation and 665 emission filters
NOTES (numbers refer to sequence above)
1a; Reagents were dispensed in a medium-binding black solid-bottom Greiner plates (789176F) using a BioRptr liquid dispenser. Dispense 3 uL of [4/3x] 1 uM AID (provided by Kohli lab) and [4/3x] 2 U/mL UDG (NEB M0280L) into columns 1, 2, 5 to 48.
1b; Dispense 3 uL of [4/3x] 2 U/mL UDG into column 3.
1c; Dispense 3 uL of [4/3x] 1 uM AID into column 4.
2a; Compound (7-points [uM] (0.64; 3.2; 16; 80; 400; 2,000; 10,000; 20,000) double pin-transferred (Dip Factor = 2) using the Kalypsys (Wako USA) pintool equipped with a 1536 pinhead for a final concentration range of 7.32 nM - 114 uM.
2b; 10 mM Aurintricarboxylic Acid (Sigma A1895) (ATA, 8-point, n = 2, 1:2.5 dilution in column 2) double pin-transferred (Dip Factor = 2) using the Kalypsys (Wako USA) pintool equipped with a 1536 pinhead for a [final] range of 186 nM - 114 uM.
3; Room temperature incubation.
4; Dispense 1 uL of substrate mixture from the Kohli lab [4x] […] DJC20 and [4x] 250 nM DJC23 into columns 1 to 48 .
5; Room temperature incubation.
6; Dispense 4 uL of substrate mixture [2x] 250 mM NaOH into columns 1 to 48.
7; Centrifugation step to remove bubbles.
8; Room temperature incubation
9a; Fluorescence signal (column label AID) was read using the EnVision plate reader. […]
Potency is read from the fitted curve at half-maximal effect.

Row | Structure (SMILES) | Potency
1 | CCCCCCCc1ccc(-c2ccc(OC)cc2)nc1 | inactive
2 | Fc1ccc(/C=N/N=C/c2ccc(F)cc2F)c(F)c1 | inactive
3 | N#Cc1ccccc1-n1ccnc1 | inactive
4 | O=C(CCc1ccncc1)Nc1ccccc1 | inactive
5 | O=C(COC(=O)Cc1n[nH]c(=O)c2ccccc12)NCC1CCCO1 (centres undefined) | inactive
6 | Cc1ccc(-n2ncc3c(NCCCn4ccnc4)ncnc32)cc1Cl | inactive
7 | O=C(O)c1ccc(CSc2cccc(Cl)c2)cc1 | inactive
8 | Cc1ccc(CNC(=O)c2ccc(=O)[nH]c2)s1 | inactive
9 | Cc1ccc(NC(=O)c2ccc(Cl)cc2N2CCCC2=O)cc1 | inactive
10 | COc1ccc(NC(=O)COc2ccc(F)cc2)c2cccnc12 | inactive
11 | COc1ccc(C(=O)/C(C#N)=C\c2ccccc2OC(F)F)cc1 | inactive
12 | CC(=O)NCc1ccc(C(=O)COc2ccc(C(C)=O)cc2)cc1 | inactive
13 | CNC(=O)C1CCN(Cc2csc(-c3ccc(C(F)(F)F)cc3)n2)CC1 | inactive
14 | Cc1cc(=O)oc2c(C)c(OC(C)C(=O)NCCc3ccc(S(N)(=O)=O)cc3)ccc12 (centres undefined) | inactive
15 | O=C(C1=COCCO1)N1CCN(c2ccccc2)CC1 | inactive
16 | O=C(NCc1ccc2c(c1)OCO2)c1cccc(N2CCCN(Cc3ccc(F)cc3)C2=O)c1 | inactive
17 | Ic1nc[nH]c1I | inactive
18 | O=C(Nc1ccc2nc(SCC(=O)N3CCCc4ccccc43)sc2c1)c1ccc(F)cc1 | inactive
19 | CN(C)c1ccc(NC(=O)CCC2CCCC2)cc1 | inactive
20 | Cc1cc(C(=O)O)cc(S(=O)(=O)Nc2ccc(Cl)c3cccnc23)c1C | inactive

Row | Structure (SMILES) | Potency
21 | CCCC/C=N/NC(=O)CCCCCCCCCCC | inactive
22 | CNC(=O)c1ccc2c(c1)CCCN2C(=O)c1ccc(Cl)cc1 | inactive
23 | CC(C)(C)c1nc2cc(NC(=O)c3ccc[nH]c3=O)ccc2o1 | inactive
24 | COCCNC(=S)NNC(=O)Cc1ccc(OC)c(OC)c1 | inactive
25 | CCCNc1c(NC(=O)C(C)C)c(=O)oc2ccccc12 | inactive
26 | CN(Cc1ccc(C(C)(C)C)cc1)C(=O)C1CCN(C(=O)/C=C/c2ccccc2)CC1 | inactive
27 | Cc1cc2nc(-c3ccccc3)c(-c3ccccc3)nc2cc1C | inactive
28 | COCCn1c(C)cc(C(=O)C(=O)Nc2nnc(COc3cc(C)ccc3C)s2)c1C | inactive
29 | CCOC(=O)c1noc2nc(C)nc(Nc3ccc(CC)cc3)c12 | inactive
30 | CCCCNC(=O)CCc1c[nH]c2ccccc12 | inactive
31 | O=C(NCc1cccc(OC(F)F)c1)c1ccccc1-n1cnnn1 | inactive
32 | C=CCNC(=O)NC(=O)CN(C)Cc1ccc(-c2ccc(Br)cc2)o1 | inactive
33 | COc1cc(/C=N/O)ccc1O | inactive
34 | Cn1nc(C(=O)Nc2ccc(C(F)(F)F)cc2)c2ccccc2c1=O | inactive
35 | Cn1nc(C(=O)OCC(=O)N(Cc2ccccc2)C(C)(C)C)c2ccccc2c1=O | inactive
36 | Cc1ccc(C)c(S(=O)(=O)N2CCN(C(=O)CCc3ncc(-c4ccc(F)cc4F)o3)CC2)c1 | inactive
37 | Cc1scc(C(=O)NCCC2=CCCCC2)c1C | inactive
38 | O=C(COC(=O)c1cnc2ccccc2n1)NC12CC3CC(CC(C3)C1)C2 | inactive
39 | CCN(CC)S(=O)(=O)c1cc(NC(=O)c2n[nH]c3ccccc23)ccc1C | inactive
40 | COc1ccc(CN(Cc2cc(=O)oc3cc(C)c(C)cc23)C2CC2)cc1 | inactive

Row | Structure (SMILES) | Potency
41 | CCC(C)Nc1oc(-c2ccc(COc3ccc(Cl)cc3)o2)nc1C#N (centres undefined) | inactive
42 | CCCCCn1nc(C(=O)Nc2nccs2)c2ccccc2c1=O | inactive
43 | COc1cc(CNC(=O)C(C)Oc2ccccc2)ccn1 (centres undefined) | inactive
44 | CC(C)c1cccc(C(C)C)c1-n1ccnc1 | inactive
45 | COc1ccc(CNC(=S)NCC(C)N2CCCCC2C)cc1 (centres undefined) | inactive
46 | CCCc1ccc(OC(=O)c2ccc3c(c2)-c2ccccc2C3=O)cc1 | inactive
47 | CC(=O)c1ccc2[nH]c(C(=O)O)cc2c1 | inactive
48 | CC(c1nc(C(C)(C)C)no1)N(C)Cc1ccc2c(c1)OCO2 (centres undefined) | inactive
49 | Clc1cccc(-n2ncc3c(NCCc4ccccc4)ncnc32)c1 | inactive and 89.1 µM (active)
50 | Cc1cnc(NC(=O)c2nc(C)n(-c3ccc(Cl)cc3)n2)s1 | inactive
51 | Cc1csc(SCCCOc2ccc(C#N)cc2)n1 | inactive
52 | CC(Oc1ccc(/C=C(/C#N)c2nc3ccccc3[nH]2)cc1)C(=O)O (centres undefined) | inactive
53 | CC(C)(C)c1ccccc1OCC(=O)Nc1cccc(C#N)c1 | inactive
54 | O=C(c1ccc2c(c1)N(Cc1ccccc1)C(=O)c1ccccc1S2=O)N1CCC2(CC1)OCCO2 (centres undefined) | inactive
55 | C/C=C/Cn1c(=O)c2c(nc(-n3nc(C)cc3C)n2CC)n(C)c1=O | inactive
56 | O=C(CCC1CCCCC1)Nc1cccc(F)c1 | inactive
57 | Cc1ccc(-n2c(SCC(=O)Nc3cccc(F)c3)nc3c(=O)[nH]cnc32)cc1 | inactive
58 | CNCCC(F)(F)F | inactive
59 | CC(C)Cc1nc(NCc2ccncc2)c(C#N)c2c1CCCC2 | inactive
